Substitutions are numbered along the chain they refer to. In all, about 24,000 sequences were measured (“enrichment r”: median about 0.99, highest 2% from about 3.7 on). The entries come from a sample that favours the highest values as a whole.
B1: chr7:54825262:54825263:-_ENSG00000132432_ENST00000352861|hu_hu|hu_hu_hu_mus_False|68_108 (ssRNA)
RNA: GGGAGUUCUACAGUCCGACGAUCCUGACUUGGCUCAUCCACAAACUGCAUUACCUGAUCCAUGUUUUACCCAACCGGGAUUGAGAGCGUAGAGACACGUAGCUCAGGAGAGAACCGAGCCCAACGGAACCGGAAGCUGGCAACCAACAGAGGAUUGAGCAUCA
B2: chr5:73697939:73697940:+_ENSMUSG00000029152_ENSMUST00000031038|mus_mus|motif|central (ssRNA)
RNA: GGGAGUUCUACAGUCCGACGAUCUCCUUGGGCAAUAUGGUCAGUAAUACCAGUGGGAGUGGACUCGUUCAUAGAAGCACGGAAUGGAAUUGGCUCAUAACGAGGAAGCGCCUCCUUUUCUAUGUUGUCUGCUGCUGGAGAUGUCAACAGAGGAUUGAGCAUCA
B3: chr10:98281081:98281082:-_ENSG00000077147_ENST00000371142|hu_mus|motif|central (ssRNA)
RNA: GGGAGUUCUACAGUCCGACGAUCAUCGCAAUACAGUCCCCCAGUCAGUCUGUACAUCCAAAUGCAUCCAGGAACCGGCACCGGCGCGACAUUAUUAAUGUUAUAUACAUUUAUUGCCCCCCUUGUUUUGUUUAAUAAUUUCUUCAACAGAGGAUUGAGCAUCA
B4: chr2:47388980:47388981:-_ENSG00000143933_ENST00000272298|hu_mus|hu_hu_hu_mus_True|68_98 (ssRNA)
RNA: GGGAGUUCUACAGUCCGACGAUCUUCAUCUGUUAACUUCUCUCCAAGGUUUGUCAUCACAUGGCGAAGUUCUGCAGCACUAAUAUAGCCAUUGCCAUCCUUAUCAAACACACGGAAUGCUUCUCUAAUCUCUUCUUCACUGUCCAACAGAGGAUUGAGCAUCA
B5: 132634964_132635084_86_5pUTR_ENSMUSG00000030750_ENSMUST00000033006|mouse|control|control (ssRNA)
RNA: GGGAGUUCUACAGUCCGACGAUCCCCGCCUCCAGGGCGGAGAGAUCGCCAGACUGGAGCUCCUACUGGUGGGCUACGCGCAUUCUCCCGCUCACCAGCGGAGUACUUCCGUUUUCCCCGCCCGCUCUGUUGCUAUGGCGCCUUCAACAGAGGAUUGAGCAUCA
B6: chr2:24222969:24222970:+_ENSG00000173960_ENST00000309033|hu_mus|FALSE|FALSE (ssRNA)
RNA: GGGAGUUCUACAGUCCGACGAUCAUUAAUGACACAGCUAUUUAAUGUCAUAUUGGCUAACUAAUAUUUGAAAAAUAGGUAUUUUUUUCUGAAUAGCCUGUUGAGAAAAAUGCACUGACCCUGGCUUAGAGCCAUGUCACUCUCCAACAGAGGAUUGAGCAUCA
B7: chr16:94664741:94664742:+_ENSMUSG00000040785_ENSMUST00000117648|mus_hu|mus_mus_mus_hu_False|48_78 (ssRNA)
RNA: GGGAGUUCUACAGUCCGACGAUCUGGUACUGAUCUUGGUAGCUGAUAUUCAGGAGAAAUGUUGGCCAAGGGUGUAUAUAUGCUGGUGAACUGCGACAAACCUGGUAACACGUUUAUGUAUGCUGGCGGUGUCUGGGUGAUAUCCAACAGAGGAUUGAGCAUCA
B8: 203421096_203421216_3307_3pUTR_ENSG00000204217_ENST00000374580|human|control|control (ssRNA)
RNA: GGGAGUUCUACAGUCCGACGAUCAGAUCCAGAGAAUUAGGCCUCUGUGCUCUUCUGGGCUUUGAUGGCCCAGGAUCUGCUGCUGUGCUUGGAACACCCUGUGCAAGAACAUCUUGUUCUGAACAUGGAUUGCUGUUGUUGUUACAACAGAGGAUUGAGCAUCA
B9: chr11:87793471:87793472:-_ENSMUSG00000020483_ENSMUST00000020775|mus_mus|mus_mus_mus_hu_False|1_108 (ssRNA)
RNA: GGGAGUUCUACAGUCCGACGAUCUGGGGGCUGGGGAAAAAGAAUAAGCUGGAUCCCCCACCCCCCCACAUUGUCAACCCUACACGAGAGUUUUGAAGGCGACUCAUGAAAAUCAGCAGCUCAAACGGCAAUGACCACCCACCCCAACAGAGGAUUGAGCAUCA
B10: chr11:87793471:87793472:-_ENSMUSG00000020483_ENSMUST00000020775|mus_mus|mus_mus_mus_hu_False|1_98 (ssRNA)
RNA: GGGAGUUCUACAGUCCGACGAUCUGGACUUGAAAAUAAAAAAAAUAGCUGGAUCCCCCACCCCCCCACAUUGUCAACCCUACACGAGAGUUUUGAAGGCGACUCAUGAAAAUCAGCAGCUCAAACGGCAAUGACCACCCACCCCAACAGAGGAUUGAGCAUCA
B11: chr11:87793471:87793472:-_ENSMUSG00000020483_ENSMUST00000020775|mus_mus|mus_mus_mus_hu_False|98_98 (ssRNA)
RNA: B10 RNA with A140C, C141A
B12: chr4:57314706:57314707:+_ENSG00000128050_ENST00000264221|hu_mus|hu_hu_hu_mus_True|1_18 (ssRNA)
RNA: GGGAGUUCUACAGUCCGACGAUCCAGAAUUUCAAAAAUAGCUUGUGUGGCAUGACUCAUGAUGUCCACUUCAGUCUGCCCUAUAACAAGGCCAGCAAAACAGAAUUUUGCAGCAAUCAGCUGUUCCUCAGACCACUGUGGGUCCAACAGAGGAUUGAGCAUCA
B13: chr11:87793471:87793472:-_ENSMUSG00000020483_ENSMUST00000020775|mus_mus|mus_mus_mus_hu_False|38_88 (ssRNA)
RNA: GGGAGUUCUACAGUCCGACGAUCUGGACUUGAAAAUAAAAGAAUAAGCUAGAUUUCCCACCCCCCCACAUUGUCAACCCUACACGAGAGUUUUGAAUGAUUCAUAAGAAAAUCAGCAGCUCAAACGGCAAUGACCACCCCACCCAACAGAGGAUUGAGCAUCA
B14: chrX:16864032:16864033:-_ENSG00000102054_ENST00000404022|hu_hu|FALSE|FALSE (ssRNA)
RNA: GGGAGUUCUACAGUCCGACGAUCCAUGAUGUUAUCCUCAGACACUGAGCAAAUGACCCAAGGCUCAUUGGGGUUCCAGCUAAAAUCUGAAAUCUUAGCAGUGUGUCCUCCAUGAAUAAACAGGAGUUCUGGAGGCCCAUCUUCCAACAGAGGAUUGAGCAUCA
B15: chr11:87793471:87793472:-_ENSMUSG00000020483_ENSMUST00000020775|mus_mus|mus_mus_mus_hu_False|68_98 (ssRNA)
RNA: B10 RNA with U70G, A140C, C141A
B16: chr11:87793471:87793472:-_ENSMUSG00000020483_ENSMUST00000020775|mus_mus|mus_mus_mus_hu_False|58_98 (ssRNA)
RNA: B10 RNA with C82U, A83G, A140C, C141A
B17: chr11:87793471:87793472:-_ENSMUSG00000020483_ENSMUST00000020775|mus_mus|mus_mus_mus_hu_False|38_98 (ssRNA)
RNA: B13 RNA with G41A, U44A, A45U, A50G, U54C, U55C
B18: chr11:87793471:87793472:-_ENSMUSG00000020483_ENSMUST00000020775|mus_mus|mus_mus_mus_hu_False|88_98 (ssRNA)
RNA: B10 RNA with G50A, C54U, C55U, A140C, C141A
B19: chr4:57314706:57314707:+_ENSG00000128050_ENST00000264221|hu_mus|hu_hu_hu_mus_True|18_58 (ssRNA)
RNA: B12 RNA with C78G, C86G, G141A
B20: chr14:103803487:103803488:+_ENSG00000100664_ENST00000558506|hu_hu|FALSE|FALSE (ssRNA)
RNA: GGGAGUUCUACAGUCCGACGAUCGAGUUUAUGAUGUGUGUCAAGCAUGCCUCGAUAGCCACAGGCUUUACAAGAAUUACCUAUUGUUUGCUUCUUUGGAUUGACAUGCAAAUCUGUUUCAGGAUUCUCACAUUCAGGACAGAGCAACAGAGGAUUGAGCAUCA
B21: chr11:68315578:68315579:+_ENSG00000110075_ENST00000393800|perfect_dup|motif|central (ssRNA)
RNA: GGGAGUUCUACAGUCCGACGAUCUGGAGGUUCGAUACACGUCAGGAGCCUGAGCAACAAAUCCAUGAUAGCAGAAGUUCCGGUGUGCUUUAUAAUAAGGUCUACAAAAUCAUGCUUCUUCUUUAAGAAAUCCACAAUCUGUUCCAACAGAGGAUUGAGCAUCA
B22: chr2:216981417:216981418:+_ENSG00000079246_ENST00000392132|hu_hu|hu_hu_hu_mus_True|28_68 (ssRNA)
RNA: GGGAGUUCUACAGUCCGACGAUCCUGAUACUGGUCCUUGCCAGCAAGGGCAUUAUCAGUGCCAUCUGUACCAAACAGGACUAACGCAAUCUCAUCUUUGCUCUCCGCAAACACCUGUCGUUGGACAAACAUAGUCAUCACUUUCAACAGAGGAUUGAGCAUCA

The binders below were run against T1, UNK ZnF1-3 (human, UniProt Q9C0B0 31-174) (assay: nsRBNS (natural sequence RNA bind-n-seq); RBNS binding buffer (assumed for nsRBNS): 25 mM Tris pH 7.5, 150 mM KCl, 3 mM MgCl2, 0.01% Triton X-100, 500 ug/ml BSA, 20 U/ml SUPERase-In, 4 C; UNK is unkempt and MSI1 is Musashi-1; names of the RNAs are library labels; protein concentration not given here; high values mean tight binding).
T1 sequence: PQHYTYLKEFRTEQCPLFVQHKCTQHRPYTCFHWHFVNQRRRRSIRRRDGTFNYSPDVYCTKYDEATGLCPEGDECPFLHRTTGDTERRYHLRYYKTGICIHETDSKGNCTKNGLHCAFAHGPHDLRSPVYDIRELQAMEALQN

Row | Binder | binding signal
1 | B1 | 1.72 enrichment R
2 | B2 | 1.27 enrichment R
3 | B3 | 1.36 enrichment R
4 | B4 | 0.882 enrichment R
5 | B5 | 0.567 enrichment R
6 | B6 | 0.836 enrichment R
7 | B7 | 1.01 enrichment R
8 | B8 | 0.924 enrichment R
9 | B9 | 1.72 enrichment R
10 | B10 | 3.94 enrichment R
11 | B11 | 4.07 enrichment R
12 | B12 | 0.937 enrichment R
13 | B13 | 1.97 enrichment R
14 | B14 | 1.18 enrichment R
15 | B15 | 3.54 enrichment R
16 | B16 | 3.93 enrichment R
17 | B17 | 4.29 enrichment R
18 | B18 | 3.58 enrichment R
19 | B19 | 0.97 enrichment R
20 | B20 | 1.32 enrichment R
21 | B21 | 1.87 enrichment R
22 | B22 | 0.739 enrichment R

— PMC12136788
